How the values were obtained:
Details in all cases: concentration: 1 μM, replicates: in singlicate; n = 1
[1] = test system: PKMYT1
[2] = test system: PKN1
[3] = test system: PKN2
[4] = test system: PLK1
[5] = test system: PLK2
[6] = test system: PLK3
[7] = test system: PLK4
[8] = test system: PRKCD
[9] = test system: PRKCE
[10] = test system: PRKCH
[11] = test system: PRKCI
[12] = test system: PRKCQ
[13] = test system: PRKD1
[14] = test system: PRKD2
[15] = test system: PRKD3
[16] = test system: PRKG1
[17] = test system: PRKG2
[18] = test system: T1, PRKR
T1 construct: gene EIF2AK2

[19] = test system: PRKX
[20] = test system: PRP4
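Further: KINOMEscan kinase panel screen.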

## Cc1c2ccc(N(C)c3ccnc(Nc4cccc(S(N)(=O)=O)c4)n3)cc2nn1Cc1ccccc1.Cl.Cl [GW787226]
[1]
  %Inh: 0%
[2]
  %Inh: 0%
[3]
  %Inh: 0%
[4]
  %Inh: 0%
[5]
  %Inh: 0%
[6]
  %Inh: 15%
[7]
  %Inh: 50%
[8]
  %Inh: 0%
[9]
  %Inh: 0%
[10]
  %Inh: 0%
[11]
  %Inh: 0%
[12]
  %Inh: 0%
[13]
  %Inh: 0%
[14]
  %Inh: 0%
[15]
  %Inh: 0%
[16]
  %Inh: 0%
[17]
  %Inh: 0%
[18]
  %Inh: 0%
[19]
  %Inh: 0%
[20]
  %Inh: 0%

## CSc1ccc(-c2cc3ncnc(SCC(=O)O)c3s2)cc1
[1]
  %Inh: 10%
[2]
  %Inh: 8%
[3]
  %Inh: 0%
[4]
  %Inh: 0%
[5]
  %Inh: 0%
[6]
  %Inh: 0%
[7]
  %Inh: 11%
[8]
  %Inh: 17%
[9]
  %Inh: 26%
[10]
  %Inh: 2%
[11]
  %Inh: 0%
[12]
  %Inh: 0%
[13]
  %Inh: 18%
[14]
  %Inh: 0%
[15]
  %Inh: 9%
[16]
  %Inh: 0%
[17]
  %Inh: 0%
[18]
  %Inh: 0%
[19]
  %Inh: 0%
[20]
  %Inh: 0%

## Cc1cccc(Cn2ccn3c(=O)cc(N4CCOCC4)nc23)c1 [GSK2297542]
[1]
  %Inh: 16%
[2]
  %Inh: 0%
[3]
  %Inh: 0%
[4]
  %Inh: 14%
[5]
  %Inh: 0%
[6]
  %Inh: 0%
[7]
  %Inh: 0%
[8]
  %Inh: 9%
[9]
  %Inh: 2%
[10]
  %Inh: 31%
[11]
  %Inh: 14%
[12]
  %Inh: 28%
[13]
  %Inh: 13%
[14]
  %Inh: 7%
[15]
  %Inh: 24%
[16]
  %Inh: 0%
[17]
  %Inh: 9%
[18]
  %Inh: 0%
[19]
  %Inh: 23%
[20]
  %Inh: 1%

## CCCCCc1nc2c(N)ncnc2n1CCCCC [SKF-97255]
[1]
  %Inh: 0%
[2]
  %Inh: 0%
[3]
  %Inh: 0%
[4]
  %Inh: 19%
[5]
  %Inh: 18%
[6]
  %Inh: 27%
[7]
  %Inh: 25%
[8]
  %Inh: 18%
[9]
  %Inh: 0%
[10]
  %Inh: 7%
[11]
  %Inh: 8%
[12]
  %Inh: 0%
[13]
  %Inh: 0%
[14]
  %Inh: 0%
[15]
  %Inh: 0%
[16]
  %Inh: 0%
[17]
  %Inh: 0%
[18]
  %Inh: 0%
[19]
  %Inh: 0%
[20]
  %Inh: 3%

## Cn1cc(-c2ccc3c(c2)CCN3C(=O)Cc2ccccc2Cl)c2c(N)ncnc21 [GSK2608885]
[1]
  %Inh: 18%
[2]
  %Inh: 42%
[3]
  %Inh: 31%
[4]
  %Inh: 15%
[5]
  %Inh: 51%
[6]
  %Inh: 86%
[7]
  %Inh: 55%
[8]
  %Inh: 51%
[9]
  %Inh: 7%
[10]
  %Inh: 54%
[11]
  %Inh: 10%
[12]
  %Inh: 83%
[13]
  %Inh: 0%
[14]
  %Inh: 47%
[15]
  %Inh: 54%
[16]
  %Inh: 0%
[17]
  %Inh: 0%
[18]
  %Inh: 0%
[19]
  %Inh: 19%
[20]
  %Inh: 8%

## C[C@@H](Oc1cc(-n2cnc3ccc(NC(=O)NC(C)(C)C)cc32)sc1C(N)=O)c1ccccc1Cl [GSK346294]
[1]
  %Inh: 5%
[2]
  %Inh: 0%
[3]
  %Inh: 0%
[4]
  %Inh: 99.9%
[5]
  %Inh: 96%
[6]
  %Inh: 87%
[7]
  %Inh: 0%
[8]
  %Inh: 5%
[9]
  %Inh: 19%
[10]
  %Inh: 21%
[11]
  %Inh: 0%
[12]
  %Inh: 15%
[13]
  %Inh: 2%
[14]
  %Inh: 14%
[15]
  %Inh: 24%
[16]
  %Inh: 3%
[17]
  %Inh: 15%
[18]
  %Inh: 0%
[19]
  %Inh: 21%
[20]
  %Inh: 43%

## CN(C1=C(c2ccccc2)C(=O)NC1=O)c1ccccc1 [SB-334860]
[1]
  %Inh: 8%
[2]
  %Inh: 20%
[3]
  %Inh: 0%
[4]
  %Inh: 3%
[5]
  %Inh: 2%
[6]
  %Inh: 0%
[7]
  %Inh: 21%
[8]
  %Inh: 0%
[9]
  %Inh: 22%
[10]
  %Inh: 6%
[11]
  %Inh: 33%
[12]
  %Inh: 7%
[13]
  %Inh: 0%
[14]
  %Inh: 14%
[15]
  %Inh: 25%
[16]
  %Inh: 0%
[17]
  %Inh: 16%
[18]
  %Inh: 17%
[19]
  %Inh: 2%
[20]
  %Inh: 0%

## O=C(NCCNc1ccnc(Nc2ccc(F)cc2)n1)Nc1ccccc1F [GSK1379880]
[1]
  %Inh: 9%
[2]
  %Inh: 0%
[3]
  %Inh: 0%
[4]
  %Inh: 100%
[5]
  %Inh: 0%
[6]
  %Inh: 0%
[7]
  %Inh: 0%
[8]
  %Inh: 0%
[9]
  %Inh: 0%
[10]
  %Inh: 0%
[11]
  %Inh: 25%
[12]
  %Inh: 0%
[13]
  %Inh: 0%
[14]
  %Inh: 0%
[15]
  %Inh: 0%
[16]
  %Inh: 0%
[17]
  %Inh: 0%
[18]
  %Inh: 0%
[19]
  %Inh: 9%
[20]
  %Inh: 21%

## Cc1ccc(NC(=O)c2ccnc(N3CCN(C)CC3)c2)cc1-c1ccc(C(=O)NCC2CC2)cc1 [GW775604]
[1]
  %Inh: 9%
[2]
  %Inh: 0%
[3]
  %Inh: 0%
[4]
  %Inh: 6%
[5]
  %Inh: 7%
[6]
  %Inh: 5%
[7]
  %Inh: 0%
[8]
  %Inh: 0%
[9]
  %Inh: 0%
[10]
  %Inh: 0%
[11]
  %Inh: 0%
[12]
  %Inh: 0%
[13]
  %Inh: 0%
[14]
  %Inh: 2%
[15]
  %Inh: 0%
[16]
  %Inh: 0%
[17]
  %Inh: 0%
[18]
  %Inh: 0%
[19]
  %Inh: 0%
[20]
  %Inh: 0%

## CC(=O)Nc1ccc(COc2ccc(Nc3ccnc4cc(-c5ccccn5)ccc34)cc2)cc1.Cl [GW440148]
[1]
  %Inh: 0%
[2]
  %Inh: 32%
[3]
  %Inh: 0%
[4]
  %Inh: 0%
[5]
  %Inh: 0%
[6]
  %Inh: 0%
[7]
  %Inh: 0%
[8]
  %Inh: 0%
[9]
  %Inh: 0%
[10]
  %Inh: 0%
[11]
  %Inh: 15%
[12]
  %Inh: 0%
[13]
  %Inh: 18%
[14]
  %Inh: 14%
[15]
  %Inh: 0%
[16]
  %Inh: 0%
[17]
  %Inh: 8%
[18]
  %Inh: 27%
[19]
  %Inh: 12%
[20]
  %Inh: 27%

## COc1ccc(COc2cc(-n3cnc4ccccc43)sc2C(N)=O)cc1 [GSK1024304]
[1]
  %Inh: 0%
[2]
  %Inh: 0%
[3]
  %Inh: 0%
[4]
  %Inh: 97.4%
[5]
  %Inh: 90%
[6]
  %Inh: 86%
[7]
  %Inh: 4%
[8]
  %Inh: 4%
[9]
  %Inh: 0%
[10]
  %Inh: 0%
[11]
  %Inh: 0%
[12]
  %Inh: 32%
[13]
  %Inh: 0%
[14]
  %Inh: 24%
[15]
  %Inh: 3%
[16]
  %Inh: 0%
[17]
  %Inh: 0%
[18]
  %Inh: 0%
[19]
  %Inh: 10%
[20]
  %Inh: 11%

Source: PMC5540273 (PLoS ONE, 2017)
